Screens from PubChem BioAssay.
Hits are enriched below; roughly 18% of the tested compounds scored in any of these assays.
TDP1 inh: qHTS Assay for Inhibitors of Tyrosyl-DNA Phosphodiesterase (TDP1); recombinant TDP1, AlphaScreen DNA substrate cleavage; Potency, µM (top dose mostly 130 µM), without a hit: top-dose activity change, negative = inhibition, most hits filed as inhibitors; hit rate 0.28% among 350,000; further: nearly all actives have a fitted effect of over 40% in size
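AlphaScreen read-out: signal falls as enzyme removes the 3' tyrosine-FITC from a 5'-biotinylated DNA oligo (15 nM, 5 min, RT). Enzyme was E. coli-made recombinant Tdp1 at 1 nM, exposed to compound for 15 min beforehand; beads 10 ug/ml, 10 min.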
TDP1 cell noCPT: qHTS for Inhibitors of human tyrosyl-DNA phosphodiesterase 1 (TDP1): qHTS in cells in absence of CPT; DT40 Tdp1-/- hTDP1 cells, no CPT, ATP luminescence, 48 h; Potency, µM (highest dose often 46.2 µM), without a hit: at the highest dose activity change, negative = growth inhibition, hits mostly inhibitors; hit rate 15% among 420,000; further: nearly all actives have a fitted effect of over 55% in size
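Luminescent ATP content (CellTiter-Glo) served as the growth readout. Knockout chicken DT40 cells expressing human TDP1 were exposed to compounds without camptothecin for a minimum 48 hr at 37 °C.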
PLK1 PBD block: qHTS for Inhibitors of PLK1-PDB (polo-like kinase 1 - polo-box domain): Primary Screen | Serine/threonine-protein kinase PLK1 (Homo sapiens), P53350 | Plk1 PBD binding of FITC phosphopeptide, fluorescence polarization | Potency, µM, without a hit: max response, negative = inhibition, hits mostly inhibitors | hit rate 2.8% among 360,000; further: series mostly up to about 57 µM; nearly all actives have a fitted effect of over 65% in size
DT40 TDP1 CPT: qHTS for Inhibitors of human tyrosyl-DNA phosphodiesterase 1 (TDP1): qHTS in cells in presence of CPT | hit rate 12% among 420,000 | Potency, µM (highest dose often 46.2 µM), for inactives: at the highest dose activity change, negative = growth inhibition, hits mostly inhibitors | chicken DT40 Tdp1-/-;hTDP1 cells + 20 nM CPT, ATP luminescence, 48 h; further: nearly all actives have a fitted effect of over 55% in size
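Chicken DT40 Tdp1-/- cells complemented with human TDP1, 400 cells/well, exposed to compounds plus 20 nM camptothecin for at least 48 h at 37 C; viability read as ATP content by CellTiter-Glo luminescence.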
GCN5L2 inh: qHTS Assay for Inhibitors of GCN5L2; Histone acetyltransferase KAT2A (Homo sapiens), Q92830; GCN5L2 HAT assay, ThioGlo1 CoA-SH fluorescence; Potency, µM (series often up to 58.9 µM), without a hit: top-dose activity change, negative = inhibition, usual class: inhibitors; hit rate 0.21% among 390,000
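Compounds, pin-transferred from DMSO stocks, meet 20nM GCN5L2 for 15 min before the reaction begins with H3(1-25) peptide (75uM) and acetyl-CoA (70uM). Thiol-reactive ThioGlo1 reports CoA release over 20 min at room temperature.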
VDR inh: Inhibitors of the vitamin D receptor (VDR): qHTS. Vitamin D3 receptor (Homo sapiens), P11473. VDR-SRC2-3 peptide fluorescence polarization, 2 h. Potency, µM, without a hit: max response, negative = inhibition, usual class: inhibitors. hit rate 0.93% among 400,000. AID 504847, 2011
Target sequence (P11473 whole entry, looked up): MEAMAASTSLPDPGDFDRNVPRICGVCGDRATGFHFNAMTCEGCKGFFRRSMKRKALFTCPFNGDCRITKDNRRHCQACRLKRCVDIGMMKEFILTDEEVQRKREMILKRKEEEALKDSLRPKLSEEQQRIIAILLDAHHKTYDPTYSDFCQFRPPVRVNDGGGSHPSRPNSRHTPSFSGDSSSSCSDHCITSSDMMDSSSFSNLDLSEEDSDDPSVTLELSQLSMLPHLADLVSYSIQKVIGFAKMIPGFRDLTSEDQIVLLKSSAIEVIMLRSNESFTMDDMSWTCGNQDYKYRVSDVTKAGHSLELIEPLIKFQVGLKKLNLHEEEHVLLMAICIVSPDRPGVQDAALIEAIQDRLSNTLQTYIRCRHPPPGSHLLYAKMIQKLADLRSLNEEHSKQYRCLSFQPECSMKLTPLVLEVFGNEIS
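After 23 nl compound addition and a short centrifugation, plates sat for 2 hours at ambient temperature; polarization of fluorescence then indicated loss of VDR binding to peptide SRC2-3.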
The depositor's hits bear a star; ? = inconclusive; . = not tested or not shown; [ ] = dose if it differs, or a comment. The call rests on the fitted dose curve; in most records, active means well fitted curve in the direction sought with a large enough effect; inconclusive means small, poorly fitted or top-dose-only effect, or another doubt; inactive means no such curve, though single readings can be large; an effect the other way counts as inactive or inconclusive. On the % scale 0 is the no-effect control and ±100 the full control effect; potency means the concentration at half of the fitted maximal effect.

SMILES | TDP1 inh | TDP1 cell noCPT | PLK1 PBD block | DT40 TDP1 CPT | GCN5L2 inh | VDR inh
COc1ccc(CCCNC(=O)C2(C)Cc3c(-c4ccc5c(c4)OCO5)ccnc3O2)cc1 (stereo not given) | . | 5.8µM* | 3% | 5.2µM* | . | .
CSc1ccc(C(=O)C2CCCN(C(=O)c3cc4cc(F)ccc4[nH]3)C2)cc1 (stereo not given) | 12% | 18µM* | -15% | 18µM* | 1% | 27%
N#Cc1nc(Cc2cccc3ccccc23)oc1N1CCN(c2ccccc2)CC1 | 2% | ? | 1% | ? | -2% | -1%
COc1cccc([C@@H]2Oc3ccc(OC)cc3C(=O)[C@H]2O)c1 | 8% | 12µM* | -7% | 6.5µM* | -2% | -25%
COC(=O)c1ccc(C)c(NS(=O)(=O)c2ccc(C)c([N+](=O)[O-])c2)c1 | 2% | ? | ? | -24% | 5% | 1%
Nc1cc2[nH]c(=O)c3ccccc3c2cc1[N+](=O)[O-] | . | ? | 5% | 23µM* | . | ?
O=C(OCc1ccccc1)c1ccc(NCc2cc(O)ccc2O)cc1 | . | 3.7µM* | -6% | 4.6µM* | . | -21%
Cc1cc(NC(=O)CSCC(=O)OCC(=O)c2cccc(Br)c2)no1 | 1% | 10% | -23% | ? | ? | 18%
Fc1ccc(CNCc2ccccc2Cl)cc1 | -3% | -1% | 4% | -20% | -8% | 9%
COCC(=O)Nc1cc(C(=O)N2CCN(c3ccccc3)CC2C)c2c(c1)nc(-c1ccncc1)n2C (stereo not given) | . | -15% | . | -6%[9.04 µM] | . | .
O=c1nc2ccccc2c2n1C[C@H](CN1CCN(c3ccccc3)CC1)N2 | 13% | 4% | . | 6% | -6% | 3%
Cc1[nH]c2ccccc2c1CCN(Cc1cccnc1)C(=S)Nc1ccc(F)cc1 | 2% | 16µM* | 0% | 16µM* | -9% | -21%
CN(C)CCO[C@](C)(c1ccccc1)c1ccccn1 | 12%[21 µM] | . | . | . | 9%[21.4 µM] | -2%
N=c1c(S(=O)(=O)c2ccccc2)cc2c(=O)n3ccccc3nc2n1C1CCCCC1 | . | 15µM* | 21µM* | 26µM* | . | -26%
c1ccc(C[n+]2cccc(-c3ccccc3)c2)cc1 | 0% | 8.2µM* | -21% | 8.2µM* | -6% | ?
Cc1cc(C)nc(NS(=O)(=O)c2ccccc2)n1 | 3% | -1% | -8% | -6% | 1% | 28%
Cc1ccc(C)c(S(=O)(=O)N2CCC(c3nc4c(nnn4Cc4ccc(F)cc4)c(=O)[nH]3)CC2)c1 | 0% | ? | -7% | ? | -20% | 8%
Cc1cnc(CNc2ccnc(-c3ccccc3CN(C)C)n2)cn1 | . | -2% | . | 1% | -4% | ?
O=C1CC(c2ccccc2)CC(=O)C1Sc1ccc(Cl)cc1 (stereo not given) | 3% | ? | 21µM* | ? | 0% | ?
Cc1ccccc1Cn1c2ccccc2c2cnn(CC(=O)NC3CCCCCC3)c(=O)c21 | 0% | 10µM* | . | 12µM* | 2% | 1%
O=C(Cc1csc2ccccc12)NCc1cccc(Br)c1 | -3% | 21µM* | . | 16µM* | -1% | 1%
O=C(CC(=O)c1cccs1)c1ccncc1 | . | 29µM* | -4% | 21µM* | . | 7%
CCCCC1S/C(=N/N=C/c2ccco2)NC1=O (stereo not given) | 8% | ? | 0% | 16µM* | -6% | 17%
O=C(CCN1C(=O)c2cccc3cccc(c23)C1=O)N1CCN(c2ccccc2F)CC1 | -3% | ? | -7% | -13% | -8% | -8%
Cc1cccc(N2CCN(C(=O)c3cc4c(=O)[nH]c5ccc(C)cc5c4s3)CC2C)c1 (stereo not given) | -1% | ? | . | ? | -6% | -8%
SMILES | TDP1 inh | TDP1 cell noCPT | PLK1 PBD block | DT40 TDP1 CPT | GCN5L2 inh | VDR inh
CCOc1cc(/C=C2/C(=N)N3C(=NC2=O)SN=C3S(C)(=O)=O)ccc1OS(=O)(=O)c1ccccc1 | -8% | 21µM* | 15µM* | ? | ? | 25µM*
COc1ccc(CN2CCC3(CC2)c2ccccc2[C@@H](NC(=O)c2ccsc2)[C@@H]3OC)cc1O | . | -17% | . | ? | . | .
CCN(CC)C(=O)CSc1nc(-c2ccccc2)cc(-c2ccc(OC)cc2)c1C#N | 7% | ? | . | ? | -1% | 0%
COc1cc(NC(=O)c2oc3ccccc3c2C)ccc1NC(=O)c1ccco1 | 8%[0.0935 µM] | 18µM* | 4% | ? | -15% | 12%
CCOC(=O)N1CCC(NS(=O)(=O)c2ccc(C)cc2)CC1 | 4% | ? | -2% | -26% | 5% | 3%
Cc1ccc(NC(=O)c2cc(Cl)nc3ccccc23)cc1 | 3% | -6% | -7% | -6% | -2% | 7%
CC(NC(=O)Nc1nnc(C(F)(F)F)s1)(C(F)(F)F)C(F)(F)F | 2% | 5.2µM* | -3% | 4.1µM* | -1% | -5%
COC(=O)c1ccc(C(NC(=O)OCc2ccccc2)/C(=C/[C@@H](C)C(=O)N(C)Cc2ccccc2)c2cccnc2)cc1 (stereo not given in full) | 10% | . | . | . | . | .
O=C(CCN1C(=O)/C(=C/c2ccc(Cl)cc2)SC1=S)Nc1cccc(C(=O)O)c1 | . | -12% | ? | 1% | -4% | -10%
CCCCN(C(C)=O)c1c(CC)nc2ccc(C(=O)Nc3cccc(OCC(=O)N(C)C)c3)cn12 | . | ? | -6% | ? | . | .
CCc1cccc(NC(=O)c2sc3nc[nH]c(=O)c3c2C)c1 | 4% | 21µM* | . | ? | -7% | 19%
CC1CCCN(c2ccc3nncn3n2)C1 (stereo not given) | . | 2% | 2% | -13% | -9% | 6%
COc1ccc(-n2c(=O)c3ccccc3n(Cc3ccccc3F)c2=O)cc1OC | 5% | ? | -6% | ? | -1% | 16%
CCOC(=O)C1(Cc2ccccc2)CCCN(C(=O)COc2ccccc2OC)C1 (stereo not given) | . | 13µM* | 2% | 23µM* | . | .
